SMILES strings stand for the structures. Among all 52,000 compounds or so, about 4,300 (8.3%) were called active. Shown is part of a subset that was picked to be rich in actives. Unmarked numbers belong to inactive results. Cut-off read from the data, not from the text of the source: active = survival mostly below about 52% (no sharp cut-off); inactive = mostly above about 56%.

This assay has as its system DeltatarO mutant. Briefly: growth inhibition of S. aureus wild type versus tarO mutant, primary screen, teichoic acid synthesis inhibitors, RN4220, OD600 (AID 463173). Conditions: OD600, 18 h, stronger effect = lower value, screened at 18.75 µg/mL (by protocol).
`COc1ccc(CCC(=O)NCc2nc3cccnc3n2Cc2ccc(F)cc2)cc1`: the survival was 119%.

As to `Cc1ccc(S(=O)(=O)c2nnn3c2nc(N2CCC(C)CC2)c2cc(Cl)ccc23)cc1C`, the survival is 78%.

Turning to `COc1ccc(C(=O)NCc2ccc3c(c2)CCN3C(C)=O)cc1OC`, the survival is 83%.

`O=C(NCCc1ccccc1)c1cc(-c2ccccc2)nc2n[nH]c(-c3ccccc3)c12`: the survival was 55%.

Turning to `Cc1ccc(S(=O)(=O)N2CCCc3cc(NC(=O)c4cccc(Cl)c4)ccc32)cc1`, the survival was 87%.

Take `CCCC(=O)n1nc(-c2cccnc2)nc1NCc1ccccc1`: the survival is 81%.

For the molecule `COc1ccc(OC)c(S(=O)(=O)Nc2cc3c(cc2C)n(C)c(=O)c(=O)n3C)c1`, the survival was 84%.

On to `Cc1cccc(-c2noc(-c3cccnc3NCc3ccc(Cl)cc3)n2)c1`, for which the survival is 73%.

On to `COc1ccccc1OCCn1c(NC(=O)c2ccc(Cl)cc2)nc2ccccc21`, for which the survival is 45% (active).

For the molecule `O=C(CSc1nc2nccnc2c(=O)n1CCc1c[nH]c2ccccc12)Nc1ccc(F)cc1`, the survival was 29% (active).

Take `CSc1ncc(C(=O)N2CCN(c3ccc(Cl)cc3)CC2)c(C)n1`: the survival was 106%.

For `CCOc1cc(C2Sc3ccccc3NC3=C2C(=O)c2ccccc23)ccc1O` (configuration not stated), the survival was 48%.

With `COc1ccccc1C(=O)NC1(C(F)(F)F)NC(=O)N(CCc2ccccc2)C1=O` (configuration not stated), the survival was 73%.

For `Cc1c(NC(=O)c2cc(-c3ccc(Cl)c(Cl)c3)on2)c(=O)n(-c2ccccc2)n1C`, the survival was 38% (active).

In the case of `CCOCCCNC(=O)C1CCCN(Cc2nc(-c3ccc(CC)cc3)oc2C)C1` (configuration not stated), the survival was 76%.

For `COc1cc2c(=O)c(C(=O)c3ccc(C)c(C)c3)cn(Cc3ccccc3)c2cc1OC`, the survival is 79%.

As for `Cc1ccccc1Cn1c(CN2CCC(C(=O)NCc3ccc(Cl)cc3)CC2)cc2ccccc21`, the survival is 67%.

With `Cc1ccc(-c2noc(-c3ccccc3NC(=O)C3CC(=O)N(c4ccc(C)cc4)C3)n2)cc1` (configuration not stated), the survival is 48%.

As to `CCOc1ccc(NC(=O)c2cc(S(=O)(=O)NC3CCCC3)ccc2F)cc1`, the survival is 86%.

With `CCN(CC)CCCNC(=O)C(=O)Nc1ccc2nc3n(c(=O)c2c1)CCCCC3`, the survival is 91%.

Consider `Cc1cc(C)n(-c2nc3ccccc3nc2Nc2cccc(C(=O)NCCc3ccccc3)c2)n1`, for which the survival is 93%.

As for `CCOC(=O)c1c(C)oc2nc(C)nc(NCC3CCN(Cc4ccccc4C)CC3)c12`, the survival is 86%.

Consider `CCOC(=O)c1cc2c(=O)n3ccccc3nc2n(Cc2ccco2)c1=NC(=O)c1ccc(Br)cc1`, for which the survival was 55%.

On to `Cc1cc(C)cc(NC(=O)NCCc2c(C)nn(C)c2C)c1`, for which the survival is 64%.

For the molecule `CC1=NN(c2ccc(N)cc2)C(=O)C1`, the survival is 107%.

With `Cc1nnc(SCc2ccc(Cl)cc2Cl)o1`, the survival was 80%.

On to `CCN(C(=O)Cn1nnc2sc3c(c2c1=O)CCC(C(C)(C)C)C3)c1cccc(C)c1` (configuration not stated), for which the survival is 78%.

In the case of `Cc1ccccc1CSc1ncc(Cl)c(C(=O)Nc2nc3ccc(F)cc3s2)n1`, the survival was 100%.

Take `COc1ccccc1CNC(=O)CCc1c(C)nn(-c2ccc(N3CCOCC3)nn2)c1C`: the survival is 80%.

`CCOC(=O)c1cc(OC(=O)c2ccc(OC)cc2)n(-c2ccccc2)n1`: the survival was 59% (active).

As for `O=C(c1cnc2c(c1)COc1ccccc1-2)c1ccccc1O`, the survival is 3% (active).

As for `COCCOC(=O)c1c(-c2ccccc2)c(-c2ccccc2)nn(C)c1=O`, the survival was 65%.

Take `COc1ccc(-c2cn3c(n2)sc2cc(C(=O)NCc4cccs4)ccc23)cc1`: the survival is 55% (active).

As to `Cc1cccc(NC(=O)CN2C(=O)C(c3ccc(F)cc3)=NC23CCCCCC3)c1`, the survival was 87%.

Turning to `CCc1ccc(C2c3c(-c4cc(C)ccc4O)n[nH]c3C(=O)N2Cc2cccnc2)cc1` (configuration not stated), the survival was 61%.

As to `Cc1ccc(-c2nnc3ccccc3c2C(=O)Nc2ccc(F)cc2)cc1`, the survival was 100%.

For `COc1ccc(/C=C/C(=O)Nc2ccc3nc(N4CCC(C)CC4)cc(C)c3c2)cc1OC`, the survival is 51%.

For `Cc1ccc2nc(-c3cc(NC(=O)COc4ccc(C)c(C)c4)ccc3Cl)oc2c1`, the survival was 30% (active).

As for `CCN(CC)c1ccc2cc(-c3nc(-c4ccc(Cl)cc4Cl)cs3)c(=O)oc2c1`, the survival is 37% (active).

Turning to `CCOC(=O)c1cc(OC(=O)c2cccc(F)c2)n(-c2ccccc2)n1`, the survival is 61%.

For `Cc1ccccc1NC(=O)c1c(C)oc2ccc(O)c(CN3CCCCCC3)c12`, the survival was 107%.

As for `COc1ccc(-c2nc3c(c(SCC(=O)Nc4cc(C)cc(C)c4)n2)Cc2c(CO)cnc(C)c2O3)cc1`, the survival is 80%.

For `O=S(=O)(c1ccccc1)c1nc(-c2ccc(Cl)cc2Cl)oc1N1CCCCC1`, the survival was 90%.

Turning to `CCOc1ccc(NC(=O)CSc2c3c(nc4ccccc24)CCCC3)cc1`, the survival is 88%.

In the case of `O=C(CSc1c2c(nc3cc(Cl)ccc13)CCCC2)N1CCN(c2ccccc2F)CC1`, the survival was 50%.

As to `Cc1ccc(NS(=O)(=O)c2ccc(NC(=O)N3CCCC3)cc2)cc1C`, the survival is 75%.

Regarding `Cc1ccc(C(=O)C2=C(O)C(=O)N(CCc3ccccc3)C2c2ccncc2)o1` (configuration not stated), the survival is 103%.

As for `Cc1ccc(C(=O)N2CC(=O)Nc3ccc(Br)cc3C2c2ccc(F)cc2)cc1C` (configuration not stated), the survival was 66%.

On to `CC1=C(C)NC(=S)SC1`, for which the survival is 101%.

As to `CCOC(=O)c1cccc(NC(=O)c2ccc3c(Cl)c4c(nc3c2)CCC4)c1`, the survival is 41% (active).

As to `COc1cccc(CN2C(=O)C3(SCC(=O)N3c3ccc(C(C)C)cc3)c3ccccc32)c1` (configuration not stated), the survival was 55%.

For `COc1ccc(Cl)cc1NC(=O)c1sc2nc(-c3ccc(OC)c(OC)c3)ccc2c1N`, the survival is 124%.

Regarding `Cc1ccc(C2CCN(C(=O)Nc3ccc(Cl)cc3)C2)cc1` (configuration not stated), the survival was 81%.

As for `Cc1onc(-c2c(F)cccc2Cl)c1C(=O)Nc1ccc(OC(C)C)cc1`, the survival is 62%.

Consider `CN(C)c1ccc(NC(=O)CC(NCc2cccnc2)C(=O)O)cc1` (configuration not stated), for which the survival is 76%.

As to `Cc1cc(C)cc(OCCCn2c(CCNC(=O)C3CCCCC3)nc3ccccc32)c1`, the survival is 35%.

Consider `CNC(=O)c1c(NC(=O)c2ccc(S(=O)(=O)N3CCC(C)CC3)cc2)sc2c1CCC2`, for which the survival is 131%.

As for `Cc1ccc(Cl)cc1N1CCN(C(c2ccc(F)cc2)c2nnc(-c3ccccc3)o2)CC1` (configuration not stated), the survival is 55%.

As to `CCOc1ccc(-c2nonc2NC(=O)c2oc3cc(C)c(C)cc3c2C)cc1OCC`, the survival is 43% (active).

Turning to `CCCCCN1N=C(C)CC1=O`, the survival is 39% (active).

In the case of `COc1ccccc1N(CC(=O)NC1CCCCC1)C(=O)c1csnn1`, the survival is 96%.

As for `Cc1c(C(=O)N2CCC(C)CC2)c(S(=O)(=O)NCc2ccccc2)c(C)n1C`, the survival was 66%.

In the case of `CC(C)(C)C(=O)C1C2C3COC(O3)C(=O)C2C2C=Cc3ccccc3N21` (configuration not stated), the survival is 124%.

In the case of `O=C1CC(c2ccccc2)Sc2nc(-c3ccc(F)cc3)nn21` (configuration not stated), the survival was 81%.

`COc1ccc(C(=O)NCc2nc(-c3cccc(C)c3)no2)cc1OC`: the survival is 98%.

As to `Clc1ccc(CCNc2nc3cc(Cl)c(Cl)cc3n3cnnc23)cc1`, the survival was 91%.

Turning to `Cc1ccc(NC(=O)C2CCC(CNS(=O)(=O)c3ccc4c(c3)C(C)(C)C(=O)N4C)CC2)cc1` (configuration not stated), the survival is 67% (active).

Consider `CC(C)c1ccc(NS(=O)(=O)c2ccc3[nH]cc(C(=O)NC4CCCC4)c(=O)c3c2)cc1`, for which the survival was 4% (active).

As to `CCn1cnc2c(=O)oc3ccc(S(=O)(=O)Nc4ccc(OC)cc4)cc3c21`, the survival was 75%.

Take `Cc1cc(C)c(C#N)c(NC2CCCCC2)n1`: the survival was 87%.

`O=C(CCn1cnc2onc(-c3ccc(F)cc3)c2c1=O)N1CCN(c2ccc(F)cc2)CC1`: the survival was 77%.

In the case of `CCCN1C(=O)CC(C(=O)OC)=C1C`, the survival is 81%.

`CCOc1ccc(CNC(=O)C2CCN(C(=O)N3CC(CC)Oc4ccc(C)cc43)CC2)cc1OC` (configuration not stated): the survival was 77%.

As to `CCOc1ccc(CCNC(=O)Cn2ccc3cc(S(=O)(=O)N4CCCCC4)ccc32)cc1`, the survival is 102%.

As for `COc1ccccc1CNC(=O)CN1C(=O)COc2ccc(S(=O)(=O)N3CCC(C)CC3)cc21`, the survival was 76%.

Consider `COc1cc2c(cc1NC(=O)COc1ccc(Br)c(C)c1)oc1ccccc12`, for which the survival is 49%.

On to `CCN1CCN(c2cc(C)c3cc(NC(=O)c4cccc(Cl)c4)ccc3n2)CC1`, for which the survival is 23% (active).

On to `CCCNc1c2c(nc3ccccc13)CC(C)(C)CC2=O`, for which the survival was 66%.

Regarding `Cc1cc(C)c2oc(-c3ccc(NC(=O)COc4ccccc4C)cc3)nc2c1`, the survival is 67%.

On to `Cc1nn(C(C)(C)C)c(OC(=O)c2cccc(F)c2)c1Sc1ccccc1`, for which the survival is 24% (active).

For `COc1cccc2cc(-c3nc4ccc(C)cc4[nH]3)c(=O)oc12`, the survival was 98%.

For the molecule `CN(Cc1ccccc1)C(=O)CSc1nc2ccccc2n1Cc1ccccc1F`, the survival was 86%.

`COC(=O)c1ccc(C2c3c(-c4ccccc4O)n[nH]c3C(=O)N2Cc2cccnc2)cc1` (configuration not stated): the survival was 72%.

Turning to `COc1ccccc1Nc1nc2ccc(Cl)cc2nc1-n1nc(C)cc1C`, the survival is 133%.

Regarding `Cc1nc(-c2ccccc2)sc1-c1ccc(SCC(=O)Nc2ccccc2)nn1`, the survival was 24%.

For `Cc1cccc(C)c1NC(=O)CSc1nc(-c2ccccc2)nc2c1Cc1c(CO)cnc(C)c1O2`, the survival was 87%.

With `COc1cc2c(cc1OC)C(CC(=O)Nc1ccccc1)C(=O)NN=C2C` (configuration not stated), the survival was 103%.

In the case of `CCOc1ccc(NC(=O)CSc2ncc3c(n2)-c2ccccc2N(Cc2ccccc2C)S3(=O)=O)cc1`, the survival was 91%.

For the molecule `CCc1ccc(-n2nc(CO)c(C(=O)NC(C)c3ccc(Cl)cc3)n2)cc1` (configuration not stated), the survival was 58%.

On to `COCCCn1c(-c2ccc(S(=O)(=O)N3CCOCC3)cc2)csc1=Nc1ccccc1`, for which the survival was 52% (active).

Consider `CCC(C(=O)NC1CCCC1)N(C(=O)c1snc(C(N)=O)c1N)c1ccccc1` (configuration not stated), for which the survival was 73%.

With `CCN(CCCNC(=O)CSc1cc(=O)n(C)c2cc(Cl)ccc12)c1cccc(C)c1`, the survival was 90%.

In the case of `CCOC(=O)C1CCN(C(=O)C2CCN(C3=NS(=O)(=O)C(c4ccc(C)cc4)=C3CC)CC2)CC1`, the survival is 115%.

Consider `N#C/C(=C/c1ccccc1Cl)c1nc(-c2cc3ccccc3oc2=O)cs1`, for which the survival was 81%.

Turning to `O=S1(=O)C=C(Sc2nc3ccccc3s2)c2ccccc21`, the survival was 4% (active).

In the case of `COc1cccc2c1cc1c(=O)n(CC(=O)N3CCN(c4cc(Cl)ccc4C)CC3)nc(C)n12`, the survival was 74%.

Consider `O=C(Cn1cc(SCc2ccc(F)cc2)c2ccccc21)N1CCCCC1`, for which the survival is 79%.
